From PubChem
Dicer inh: human Dicer pre-microRNA cleavage inhibition; z-score at 25 µM; 47,000 tested, 6% active; cat-ELCCA pre-miR-21 Dicer processing, chemiluminescence; hits give high values; Q9UPY3; AID 1347074; in the data active means z-score above about 3, passing the limit was not always enough;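 further: plate controls were vehicle for no effect and no enzyme for full effect; higher signal means more uncleaved substrate so more Dicer inhibition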
Starred values were filed as active, the others as inactive. Only a selection was taken, and hits are over-represented in it overall.

SMILES	Dicer inh
CCOCCOC(=O)C1=C(C)NC2=C(C(=O)CC(c3cccs3)C2)C1c1ccc(F)cc1 (stereo not given)	0.73
OC1CCN(c2cc(C(F)(F)F)nc3cc(Cl)cc(Cl)c23)CC1	-1.3
COc1ccccc1C1CCN(c2ccc(C3OCCCO3)cc2[N+](=O)[O-])CC1	0.03
COc1ccc(OCc2nnc3n2N=C(c2ccc(C)cc2)CS3)cc1	1.6
CCOC(=O)c1c(NC(=O)C(C)(C)C)sc(C)c1C	-0.83
Cc1cc2nc(NC3=NCN(Cc4cccnc4)CN3)nc(C)c2cc1C	1.5
CC(C)c1ccc(NC(=S)NN)cc1	1
O=C(NCC1CC1)c1ccccc1NS(=O)(=O)c1cc(Cl)c(Oc2ccc([N+](=O)[O-])cc2Cl)c(Cl)c1	3.3*
Cc1ccc(/C(O)=C2\C(=O)C(=O)N(CCCn3ccnc3)C2c2ccncc2)cc1 (stereo not given)	-3.1
Nc1cc(Cl)ccc1Oc1ccccc1	2.7
CCC(C)c1ccc(NCN2C(=O)c3ccccc3C2=O)cc1 (stereo not given)	3.1*
O=C(NCc1cccnc1)c1nn2c(C(F)(F)F)cc(-c3ccc(F)cc3)nc2c1Cl	3.1*
CC(C)Cc1n(CC(=O)c2ccccc2)c2ccccc2[n+]1C	-0.18
C/C(=N/OC(=O)Nc1cccc(C)c1)c1ccc2c(c1)CCO2	1.8
Cc1ccc(-c2cc(-c3ccccc3)c(C#N)c(N)n2)cc1	-0.15
Cc1ccc(S(=O)(=O)N(CCO)CCO)cc1	-1
O=c1[nH]c2ccccc2c2ccccc12	-0.32
CC(=O)Nc1sc2c(c1C(=O)O)CC(C)(C)OC2	-1.3
Cc1nc2ncccn2c1-c1csc(Nc2ccc(O)cc2)n1	9.1
O=C(c1nn2c(c1Br)NC(c1ccccc1)CC2C(F)(F)F)N1CCOCC1 (stereo not given)	5.2*
CCOc1cc(C2C3=C(CCCC3=O)N(C)C3=C2C(=O)CCC3)ccc1O	0.15
COCCCNS(=O)(=O)c1ccc(NS(=O)(=O)c2ccc(C)cc2)cc1	4.7*
CCOC(=O)CSC(=S)Nc1cc(C(F)(F)F)cc(C(F)(F)F)c1	1.9
CNc1ncnc(NNC(=O)Nc2cccc(Cl)c2)c1[N+](=O)[O-]	1.6
Cc1oc(-c2ccc(Cl)cc2)cc1C(=O)/C(C#N)=C/Nc1ncccn1	10
SMILES	Dicer inh
CN(C)c1ccc(-c2nc3n(n2)C(c2ccc(F)cc2)C2=C(CC(C)(C)CC2=O)N3)cc1 (stereo not given)	4.6*
COCCCNC(=S)NNS(=O)(=O)c1ccc(C)cc1	0.29
CCOc1ncnc2c1sc1nc(C)cc(C)c12	1.1
NC(=O)C1CCN(C(=O)c2cnn3c(C(F)F)cc(-c4ccccc4)nc23)CC1	0.97
CCCCOC(=O)C(C)Oc1ccc2c(=O)c(-c3ccccc3)coc2c1 (stereo not given)	1.2
CCOCCOC(=O)C1=C(C)NC2=C(C(=O)CC(C)(C)C2)C1c1ccc(C)o1 (stereo not given)	0.17
CC1(C)NC(=O)N(CC(O)CN(c2ccccc2)S(=O)(=O)c2ccccc2)C1=O (stereo not given)	2.2
CCOC(=O)C(=O)Oc1ccc2c(c1)C(C)=CC(C)(C)N2	1
COc1ccccc1C(=O)NC(Nc1ccc(F)cc1)(C(F)(F)F)C(F)(F)F	0.45
COc1ccc(/C=C2/NC(=S)NC2=O)c(Cl)c1OC	-0.81
CCN(CC)c1ccc(C2C3=C(CC(C)(C)CC3=O)Nc3ncnn32)cc1 (stereo not given)	2.2
CCCCn1c(CCC(=O)O)ccc1-c1ccc(C)cc1	-1.6
C=CCN1C(=O)C(O)(CC(=O)c2cc(OC)ccc2OC)c2cc(Br)ccc21 (stereo not given)	3.5*
CCCCOC(=O)Nc1nc2ccc(S(C)(=O)=O)cc2s1	4.8*
O=S(=O)(CCO/N=C/c1ccco1)c1ccc(Cl)cc1	-1.8
CCCc1c(NC(=O)Nc2ccc(F)cc2)cnn1-c1ccccc1	-1.5
Cn1c(=O)[nH]c(=O)c2c1nc1n(-c3ccccc3)c(-c3ccccc3)cn21	-0.35
FC(F)(F)c1cccc(NC(=S)Nc2cccc(C(F)(F)F)c2)c1	0.22
N=C(N)c1cc(Cl)cc(Cl)c1	-0.57
CN=C(Nc1cc(C)c(C)cc1C)SC	-0.54
CC(=O)Nc1ccc(-n2sc3c(c2=S)-c2cccc(C)c2NC3(C)C)cc1	7.9
C(=N\Nc1ncnc2c1cnn2-c1ccccc1)/c1ccco1	0.68
Cc1ccc(CN2C(=O)C(O)(c3c(C)[nH]c4ccccc34)c3ccccc32)cc1 (stereo not given)	1.4
Cc1cc(C)c2c(n1)sc1c(SCc3ccc(F)cc3)ncnc12	1
O=C(CCC1CCCC1)N1CCN(S(=O)(=O)c2ccc3ccccc3c2)CC1	3.1*
SMILES	Dicer inh
COC(=O)c1ccc(C2c3c(oc4cc(C)c(C)cc4c3=O)C(=O)N2c2nccs2)cc1 (stereo not given)	2.7
COc1ccc(OCc2nnc3n2N=C(c2ccc(Br)cc2)CS3)cc1	3*
O=C(COC(=O)c1c(C(F)(F)F)cccc1C(F)(F)F)c1ccc(Cl)cc1	0.65
COc1ccccc1N1C(=O)CC(Nc2ccc(N(C)C)cc2)C1=O (stereo not given)	-1.8
Cc1ccc(N2N=C(C(=O)c3cccs3)SC2=C2C(=O)c3ccccc3C2=O)cc1	0.01
CSC(=NC#N)S/C=C/C(=O)c1cccc(Br)c1	-2.2
N#Cc1cn(Cc2cccc(Cl)c2)c(=O)[nH]c1=O	1.2
CCOc1ccc(-c2n[nH]c(C)c2-c2ccccc2)c(O)c1	5.1*
Cc1cc(N=CNOC(=O)c2nn(-c3ccccc3)nc2C)no1	-0.95
Cc1ccc(-c2nnc3c4ccccc4c(C)nn23)cc1S(=O)(=O)N1CCCCC1	1.4
O=C1c2ccccc2-c2c1c1ccccc1c(=O)n2Cc1ccc2c(c1)OCO2	3.1*
CCOc1ccc2noc3c2c1C(=O)c1ccccc1-3	-0.35
C=Cc1c(S(C)(=O)=O)sc(C(=O)NC)c1C	0.63
C=CCSc1nc2sc3c(c2c(=O)n1Cc1ccccc1)CCC(C)C3 (stereo not given)	-1.5
Cc1ccc(S(=O)(=O)NC(=O)Oc2ccccc2N2CCOCC2)cc1	0.55
CCOC(=O)c1c(NC(=O)Cn2nc(C(F)(F)F)c3c2CCC3)sc2c1CCCC2	0.11
COc1ccc(C2c3c(oc4ccc(C)cc4c3=O)C(=O)N2c2nc(C)c(C)s2)cc1OC (stereo not given)	-3.9
Cc1noc(/C=C/c2cc(C)n(-c3ccc(C(=O)O)cc3)c2C)c1[N+](=O)[O-]	1.4
COCCCN=C(Nc1ccc(Br)cc1C)SC	1.9
CCOc1cccc(=O)c2c(C)n(-c3ccc(C(=O)O)cc3)c(C)c12	10*
Cc1ccc(NC(=O)CC(C)CC(=O)O)cc1 (stereo not given)	1.2
CC1CN(C(=O)C2c3ccccc3Oc3ccccc32)CC(C)O1 (stereo not given)	2
NS(=O)(=O)c1cccc(-c2ccc(C3Nc4ccccc4-c4nc5ccccc5n43)o2)c1 (stereo not given)	0.57
Nc1ccc2nc(SCc3ccc(Cl)cc3)sc2c1	3.9*
CCCC(=O)N(c1ccc2oc(=O)sc2c1)S(=O)(=O)c1ccc(F)cc1	-1.6
N/C(=N\NS(=O)(=O)c1ccccc1C(F)(F)F)c1ccccn1	0.57
O=C(CN1C(=O)/C(=C\c2ccc(F)cc2)N=C1c1ccccc1)c1ccco1	3.8*
Cc1ccc2nc(-c3ccccc3F)oc(=O)c2c1	0.12
